Results taken from PubChem BioAssay AID372 (MTDP, 2006).
About 770 (0.77%) of roughly 100,000 compounds were called active. The entries come from a sample that favours actives as a whole. A number with no mark means an inactive call. Rule as the data show it: active = inhibition above about 50%; inactive = the rest.

biological target: Gag-Pol polyprotein (Human immunodeficiency virus type 1 group M subtype B (isolate HXB2)) (UniProt P04585); assay: RNase H inhibition, HIV 1 Gag Pol polyprotein, FRET biochemical assay, screening (AID 372); settings: HIV-1 RT RNase H, FRET RNA/DNA substrate fluorescence; at 10 µM; active compounds read high

Point of comparison: Cc1ccc([N+](=O)[O-])cc1NC(=O)C1CC1, inhibition 0%. Against it:
- O=C(N/N=C/c1ccc([N+](=O)[O-])cc1)c1ccccn1 — higher, 7%
- COc1ccc(I)cc1S(=O)(=O)N1CCN(c2ccc(F)cc2)CC1 — higher, 16%
- C/C(=N/NC(=O)C1COc2cc3ccccc3cc2O1)c1ccc([N+](=O)[O-])cc1 (centres undefined) — higher, 10%
- COc1ccc(C2CC(=O)C3=C(C2)NC(C)=C(C(=O)OCC(C)C)C3c2ccc(OC)c(OC)c2)cc1 (centres undefined) — higher, 8%
- CCC(Sc1nc2ccccc2s1)C(=O)Nc1ccc([N+](=O)[O-])cc1 (centres undefined) — higher, 10%
- O=C(NC(=S)Nc1cc([N+](=O)[O-])ccc1Cl)c1cccc(Cl)c1 — higher, 45%
- O=C(O)c1ccc(Oc2ccc3c(c2)C(=O)N(c2ccc([N+](=O)[O-])cc2)C3=O)cc1 — higher, 3%
- CCCCOC(=O)c1cccc(-c2ccc(/C=C3\C(=O)N(c4ccc(S(N)(=O)=O)cc4)N=C3C)o2)c1 — higher, 39%
- CC1=NN(c2ccc(S(N)(=O)=O)cc2)C(=O)/C1=C\c1ccc(-c2ccc(Cl)cc2)o1 — higher, 43%
- CC1=NN(c2cccc(Cl)c2)C(=O)/C1=C/c1ccc(-c2ccccc2[N+](=O)[O-])o1 — higher, 1%
- Cc1ccc(N2C(=O)NC(=O)/C(=C/c3ccc(-c4ccc(Cl)cc4Cl)o3)C2=O)cc1 — higher, 36%
- O=C(Nc1ccc(Cl)c(-c2nc3ccccc3s2)c1)c1ccccc1F — higher, 14%
- CCOC(=O)c1c(NC(=S)NC(=O)c2ccccc2)sc2c1CC(C(C)C)OC2 (centres undefined) — higher, 12%
- COc1ccc(CNC(=O)C(=O)Nc2ccccc2F)cc1 — higher, 15%
- O=C(NN1C(=O)c2ccc(C(=O)c3ccc4c(c3)C(=O)N(NC(=O)c3ccncc3)C4=O)cc2C1=O)c1ccncc1 — the same, 0%
- C/C(=N\N1CCN(Cc2cccc3ccccc23)CC1)c1cccs1 — higher, 19%
- COC(=O)/C=C1\SC(=Nc2ccccc2)NC1=O — higher, 6%
- O=C1C=CC(=NS(=O)(=O)c2cc(Cl)ccc2Cl)C=C1 — higher, 46%
- O=C1C=C/C(=N\S(=O)(=O)c2ccc(Cl)cc2)C=C1Cl — higher, 37%
- Clc1cccc(C=Nc2ccc(-c3ccc(N=Cc4cccc(Cl)c4Cl)cc3)cc2)c1Cl — higher, 17%
- N#Cc1c(N2CCCCC2)ncc2cc3ccccc3nc12 — the same, 0%
- CCOc1cc(C=O)cc(Br)c1OCc1ccc([N+](=O)[O-])cc1 — higher, 28%
- COC(=O)C(=Cc1cc(Br)c(OCc2ccc([N+](=O)[O-])cc2)c(OC)c1)C(=O)OC — higher, 12%
- O=Cc1cc(Cl)c(OCc2ccc([N+](=O)[O-])cc2)c(Cl)c1 — higher, 25%
- CCOC(=O)C(=Cc1cc(OC)c(O)c([N+](=O)[O-])c1)C(=O)OCC — higher, 5%
- NNC(=O)COc1cccc2ccccc12 — higher, 1%
- COc1ccc(C(=O)NC(=S)Nc2ccc3ccccc3c2)cc1OC — higher, 17%
- O=C(O)c1ccc(-c2ccc(/C=N/N3C(=O)C4C5C=CC(CC5)C4C3=O)o2)cc1 (centres undefined) — higher, 2%
- O=C(c1ccccc1)N1N=C(c2ccccc2)CC1(O)C(F)(F)F (centres undefined) — higher, 9%
- O=C(c1cccc(Br)c1)N1N=C(c2ccc(F)cc2)CC1(O)C(F)(F)F (centres undefined) — higher, 22%
- O=C(Nc1ccccc1)ON=C1c2ccccc2-c2ccccc21 — higher, 42%
- O=C(Nc1ccccc1Cl)ON=C1c2ccccc2-c2ccccc21 — higher, 43%
- COc1ccccc1NC(=O)Nc1cccc2ccccc12 — higher, 15%
- CCN(CC)c1ccc(C(NC(C)=O)NC(C)=O)cc1 — the same, 0%
- COc1ccc(CC(=O)NNC(=O)c2ccc(Cl)cc2)cc1OC — higher, 9%
- CC(=O)N1c2ccccc2C(C)=CC1(C)C — higher, 3%
- CC1=CC(C)(C)N(C(=O)c2ccccc2)c2ccccc21 — higher, 10%
- COC(=O)c1ccc(CSc2nnc(CCCN3C(=O)c4cccc5cccc(c45)C3=O)n2-c2ccccc2)cc1 — higher, 15%
- CCOC(=O)C1=C(C)N=c2s/c(=C\c3ccc(-c4ccc(Br)cc4[N+](=O)[O-])o3)c(=O)n2C1c1ccccc1 (centres undefined) — higher, 48%
- COc1ccc(C2C(C#N)=C(N)OC3=C2C(=O)CC(c2ccccc2)C3)cc1C (centres undefined) — higher, 9%
- O=C(Nc1cccc(Cl)c1Cl)c1ccc(-c2cccc(Cl)c2)o1 — higher, 37%
- O=C(Nc1cccc(Cl)c1Cl)c1ccc(Br)o1 — higher, 16%
- Clc1ccccc1OCCCn1ccnc1 — the same, 0%
- C=C(C)c1cccc(C(C)(C)NC(=O)NCc2ccco2)c1 — higher, 9%
- CCOC(=O)C1=C(C)N=c2s/c(=C\c3ccc(-c4cccc([N+](=O)[O-])c4)o3)c(=O)n2C1c1ccc(C)cc1 (centres undefined) — higher, 19%
- O=C1C2C3C=CC(CC3)C2C(=O)N1/N=C/c1ccc(O)cc1 (centres undefined) — the same, 0%
- O=C1C2C3C=CC(CC3)C2C(=O)N1/N=C/c1ccccc1O (centres undefined) — the same, 0%
- O=C1C2C3C=CC(CC3)C2C(=O)N1/N=C/c1ccc(I)o1 (centres undefined) — higher, 3%
- O=C1C2C3C=CC(C3)C2C(=O)N1/N=C/c1ccccc1I (centres undefined) — the same, 0%

CC1=NN(c2ccc(S(N)(=O)=O)cc2)C(=O)/C1=C\c1ccc(-c2cccc(Cl)c2C)o1 was tested, and the inhibition was 67% (active).
With CCOc1cc(C=O)cc(Cl)c1OCc1ccc([N+](=O)[O-])cc1 the inhibition was 54% (active).
In the case of CCOC(=O)C(=Cc1ccc(OCc2ccc([N+](=O)[O-])cc2)c(OC)c1)C(=O)OCC, the inhibition is reported as 59% (active).
For O=C(c1cccc(Br)c1)N1N=C(c2ccccc2)CC1(O)C(F)(F)F (centres undefined), the inhibition was 50% (active).
With O=C(Nc1cccc2ccccc12)ON=C1c2ccccc2-c2ccccc21 the inhibition was 56% (active).
In the case of CCC(C(=O)N1c2ccccc2C(C)=CC1(C)C)c1ccccc1 (centres undefined), the inhibition is reported as 50% (active).
For O=C(Nc1cccc(Cl)c1Cl)c1ccc(-c2ccc(Br)cc2)o1, the inhibition was 57% (active).
For O=C1C2C3C=CC(CC3)C2C(=O)N1/N=C/c1cccs1 (centres undefined), the inhibition was 56% (active).
In the case of O=C1C2C3C=CC(CC3)C2C(=O)N1/N=C/c1ccccc1I (centres undefined), the inhibition is reported as 59% (active).
